Results on 40 compounds are retold here after PubChem BioAssay (NCI).

A short description of test [1]: NCI Yeast Anticancer Drug Screen. Data for the rad50 strain (AID 155).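 Note: 0% = growth of vehicle-only cultures of the same strain.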 The note with it: S. cerevisiae rad50 strain growth inhibition; at 50.0 µM; hits give high values. In short, it runs like this: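 Readout: growth inhibition relative to vehicle-treated cultures. Compound exposure was carried out in a genetically defined yeast strain deficient in DNA damage repair.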

Test [2] can be described thus: NCI Yeast Anticancer Drug Screen. Data for the mec2-1 strain (AID 157). The note with it: S. cerevisiae mec2-1 strain, at 50.0 µM, hits give high values. In short, it runs like this: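 Test agents were screened against the mec2-1 yeast strain, with defined DNA repair or cell cycle alteration. Growth was scored as inhibition against vehicle-only controls.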
The nature of test [3]: NCI Yeast Anticancer Drug Screen. Data for the sgs1 mgt1 strain (AID 161).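 Note: 0% = growth of cultures given vehicle only.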 The note with it: S. cerevisiae sgs1 mgt1 strain, at 50.0 µM, hits give high values. In short, it runs like this:
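Genetically altered yeast, compound exposure, growth inhibition relative to vehicle.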

Test [4] is described as follows: NCI Yeast Anticancer Drug Screen. Data for the cln2 rad14 strain (AID 165).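 Note: 0% = growth equal to vehicle treated cultures.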 The note with it: S. cerevisiae cln2 rad14 strain, at 50.0 µM, hits give high values. In short, it runs like this: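 Growth of compound-exposed yeast (cln2 rad14 genotype) measured and expressed as inhibition relative to vehicle.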
The nature of test [5]: NCI Yeast Anticancer Drug Screen. Data for the bub3 strain (AID 167). The note with it: S. cerevisiae bub3 mutant strain, at 50.0 µM, hits give high values. The method, boiled down: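 Readout: yeast growth inhibition, expressed relative to vehicle-only wells. The test organism is a mutant strain from a panel with lesions in DNA repair or checkpoint genes.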
The nature of test [6]: NCI Yeast Anticancer Drug Screen. Data for the mlh1 rad18 strain (AID 175). The note with it: S. cerevisiae mlh1 rad18 strain growth inhibition; at 50.0 µM; hits give high values. The method, boiled down:
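In this whole-cell yeast screen, a strain with altered DNA damage repair is challenged with compound, and its growth is measured against matched vehicle-treated controls.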

Compounds without any hit were thinned out: in the full panel of roughly 79,000, 15% have a hit. Values without a mark were called inactive. Active and inactive are the calls of the source. Cut-off read from the data, not from the text of the source: active = growth inhibition above about 70%; inactive = the rest.

On to `CC(=O)Oc1cc(OC(C)=O)c2c(c1)OC(c1ccc(OC(C)=O)c(OC(C)=O)c1)CC2=O` (stereo not given), for which the growth inhibition in test [1] is 21.4%; in test [2], 3.8%; in test [3], 18.3%; in test [4], 3.95%; in test [5] it was 3.85%; in test [6], 28%.

As to `c1ccc(SCCP(CCP(c2ccccc2)c2ccccc2)c2ccccc2)cc1` (stereo not given), the growth inhibition in test [1] was 34.9%; in test [2], 2.6%; in test [3], 14.3%; in test [4], 22.4%; in test [5] it was 37.8%; in test [6] it was 57.1%.

In the case of `[Cl][Sn]1([Cl])[CH2]CCCCCCCCCC[CH2][Sn]([Cl])([Cl])[CH2]CCCCCCCCCC[CH2]1`, the growth inhibition in test [1] is -12.9%; in test [2] it was 1.2%; in test [3], 9.65%; in test [4] it was -12.7%; in test [5], -13.6%; in test [6], -25.5%.

Consider `COC(=O)c1ccc(C[P+](c2ccccc2)(c2ccccc2)c2ccccc2)cc1`, for which the growth inhibition is 15.5% in test [1]; 7.75% in test [2]; 44.3% in test [3]; 40.2% in test [4]; 0.95% in test [5]; 43.1% in test [6].

As for `CCSCC1C(=O)C23C(O)C1CCC2C12COC3(O)C(O)C1C(C)(C)CCC2O` (stereo not given), the growth inhibition in test [1] was 16.6%; in test [2], 18.4%; in test [3], 7.45%; in test [4], 10.9%; in test [5] it was 2.4%; in test [6], 7.05%.

On to `Cc1cc(C)cc(O)c1`, for which the growth inhibition in test [1] was -9.4%; in test [2], -12.8%; in test [3], -42%; in test [4], -13.2%; in test [5], -14.8%; in test [6] it was -1.7%.

In the case of `CCCCOC(=O)c1cccc(C(=O)OCCCC)n1`, the growth inhibition was -20.9% in test [1]; -18.9% in test [2]; -14.1% in test [3]; -5.6% in test [4]; -11.5% in test [5]; -22.8% in test [6].

`NC(CC1C=CC=CC1)C(=O)O` (stereo not given): the growth inhibition in test [1] was 0.6%; in test [2] it was 3.15%; in test [3], 8.35%; in test [4] it was -6%; in test [5], -4.05%; in test [6] it was -4.85%.

On to `NC(=O)CSCC(N)C(=O)O` (stereo not given), for which the growth inhibition in test [1] was -9.75%; in test [2], -26.4%; in test [3], -13.1%; in test [4], -21.9%; in test [5], -28.5%; in test [6], -20%.

Consider `C=CCNc1ccc(C)cc1`, for which the growth inhibition was 16.5% in test [1]; -8.15% in test [2]; 20.1% in test [3]; 13.4% in test [4]; -5% in test [5]; 20.4% in test [6].

Consider `CNc1ncnc2[nH]ncc12`, for which the growth inhibition is 18.4% in test [1]; -0.85% in test [2]; 6.25% in test [3]; -18.2% in test [4]; -7.05% in test [5]; 1.35% in test [6].

`NCCCCN(CCCN)C(=O)c1ccccc1`: the growth inhibition in test [1] is 5.5%; in test [2], -2.2%; in test [3], -17.8%; in test [4], 1.8%; in test [5], -14.3%; in test [6], -68.9%.

As for `Nc1ncc(Cl)cn1`, the growth inhibition in test [1] was 19.6%; in test [2] it was -21.4%; in test [3] it was 8%; in test [4], -25.2%; in test [5], -22.3%; in test [6] it was -23.6%.

In the case of `CC(=O)OCC1OC(n2cnc3c(N)ncnc32)C(O)C1O` (stereo not given), the growth inhibition in test [1] was -3.7%; in test [2], -6.45%; in test [3], -6.15%; in test [4] it was -39.7%; in test [5], 4.5%; in test [6], -11.2%.

As for `CCOC1CN=C(Nc2cccc3ccccc23)S1` (stereo not given), the growth inhibition was -51.6% in test [1]; -33.3% in test [2]; -27.9% in test [3]; -2.65% in test [4]; -34.4% in test [5]; -29.8% in test [6].

On to `COc1ccc(N=Nc2c(C)c(C#N)c(=S)n(C3OC(COC(C)=O)C(OC(C)=O)C(OC(C)=O)C3OC(C)=O)c2-c2ccccc2)cc1` (stereo not given), for which the growth inhibition in test [1] is -8.55%; in test [2], -8.9%; in test [3], -20.6%; in test [4], 9.05%; in test [5], 8%; in test [6] it was -5.1%.

`CNC(=S)c1ccc(Cl)cc1`: the growth inhibition in test [1] was 12.3%; in test [2], -20.6%; in test [3] it was -15.1%; in test [4] it was -29.8%; in test [5], -2.05%; in test [6] it was 11.3%.

Take `Cc1cc(C)c(C)c(CN)c1C`: the growth inhibition in test [1] was -20%; in test [2], -5.85%; in test [3], -9.35%; in test [4], 7.8%; in test [5] it was 13.7%; in test [6], -3%.

Consider `COC(=O)C1(CC(=O)c2ccc(F)cc2)NC(=S)NC(=O)C1C#N` (stereo not given), for which the growth inhibition in test [1] is 14.6%; in test [2], 2%; in test [3], -8.3%; in test [4] it was -13.1%; in test [5], -34%; in test [6], -1.7%.

Turning to `O=C(O)C(Cc1ccccc1)N1C(=O)c2ccccc2C1=O` (stereo not given), the growth inhibition in test [1] is 1.7%; in test [2], -17.5%; in test [3], -35.6%; in test [4], -19.6%; in test [5] it was -36.5%; in test [6], 5.55%.

On to `BrC1CCC(Br)CC1` (stereo not given), for which the growth inhibition is 7.1% in test [1]; -11.1% in test [2]; -8.45% in test [3]; -12.9% in test [4]; -2.3% in test [5]; -9.7% in test [6].

On to `O=C1CCCCCCCCC1=O`, for which the growth inhibition is 3.5% in test [1]; -6.4% in test [2]; -11.3% in test [3]; -4.05% in test [4]; -12.8% in test [5]; -11.2% in test [6].

Turning to `CC(C)C1=CC23CCC4C(C)(C(=O)O)CCCC4(C)C2CC1C1C(=O)N(CCCN(C)C)C(=O)C13` (stereo not given), the growth inhibition in test [1] was 98.8% (active); in test [2] it was 99% (active); in test [3], 99% (active); in test [4], 98.2% (active); in test [5], 98% (active); in test [6], 98.6% (active).

`CC(C)Oc1ccc(C(=O)O)cc1`: the growth inhibition was 23.6% in test [1]; 5.05% in test [2]; 4.75% in test [3]; -0.15% in test [4]; -19.1% in test [5]; 14.1% in test [6].

As to `Clc1ccc(Nc2ncnc3oc(-c4ccccc4)c(-c4ccccc4)c23)cc1`, the growth inhibition is 6.7% in test [1]; 13% in test [2]; 1.3% in test [3]; -5.05% in test [4]; -4.1% in test [5]; 4.65% in test [6].

With `CCC(C)(O)Cc1ccccc1Cl` (stereo not given), the growth inhibition was 30.1% in test [1]; 24.1% in test [2]; 21.9% in test [3]; 17.1% in test [4]; 7.2% in test [5]; 11.8% in test [6].

Take `C=CC(=O)NC(C)C(=O)O` (stereo not given): the growth inhibition is -4.45% in test [1]; -2.5% in test [2]; 0% in test [3]; -7.05% in test [4]; -10.9% in test [5]; -4.15% in test [6].

Regarding `O=C1/C(=C/c2cccc3ccccc23)CCc2ccc([N+](=O)[O-])cc21`, the growth inhibition is -34.5% in test [1]; -23.6% in test [2]; -49.9% in test [3]; -23.9% in test [4]; 20.1% in test [5]; -15.6% in test [6].

On to `Cc1cc2nnn(C3CCCCO3)c2cc1C` (stereo not given), for which the growth inhibition in test [1] was 3.25%; in test [2], -12.9%; in test [3] it was -17.9%; in test [4] it was -15.8%; in test [5], 12.8%; in test [6] it was -31.7%.

Regarding `COc1c(-c2cccs2)oc2c(CC(=O)O)cccc2c1=O`, the growth inhibition was 10.9% in test [1]; -10.8% in test [2]; 28.1% in test [3]; 5.9% in test [4]; 17.7% in test [5]; -26% in test [6].

With `O=[N+]([O-])c1nccn1CCCN=c1c2ccccc2n(O)c2ccccc12`, the growth inhibition in test [1] was 8.9%; in test [2] it was -16.4%; in test [3], -5.85%; in test [4], -5.8%; in test [5], -12.7%; in test [6], -33.4%.

Take `Cc1ccc2sc3nc4ccccc4nc3c2c1`: the growth inhibition in test [1] was 12.1%; in test [2] it was 3.5%; in test [3], -1.95%; in test [4] it was -4.25%; in test [5] it was 5.8%; in test [6], -1.25%.

For `CCN(CC)C(=O)c1ccc(C)c(N=NN(C)C)c1`, the growth inhibition in test [1] was -5.7%; in test [2], -36.2%; in test [3], -20.9%; in test [4], -0.15%; in test [5], -19.9%; in test [6] it was -8.75%.

On to `Cc1c(O)c2c(c(O)c1Cc1ccc(C#N)cc1)C(=O)c1ccccc1C2=O`, for which the growth inhibition is -4.5% in test [1]; 31.4% in test [2]; 17.9% in test [3]; -4.25% in test [4]; -1.95% in test [5]; -0.9% in test [6].

Take `CC(=O)Oc1ccc(OC(C)=O)c2cc3c(cc12)C(=O)C(C)=C(C)C3=O`: the growth inhibition in test [1] was 0.4%; in test [2] it was 2.35%; in test [3], 1.1%; in test [4] it was -7.05%; in test [5] it was 3.35%; in test [6], 4.85%.

In the case of `O=C(NCC1CC1)c1ccccc1NC(=O)c1cc2ccccc2oc1=O`, the growth inhibition is -7.9% in test [1]; -8.25% in test [2]; 8.4% in test [3]; 9.85% in test [4]; 18.7% in test [5]; 19.8% in test [6].

In the case of `Cc1ccc(NC(=O)CCC(=O)O)cc1Cl`, the growth inhibition in test [1] is -19.9%; in test [2], -15.9%; in test [3], -4.25%; in test [4], -27.2%; in test [5], -10.9%; in test [6], -16.2%.

On to `CCc1nnc(CC)n1N`, for which the growth inhibition in test [1] was 46.2%; in test [2], -7.05%; in test [3], 41.8%; in test [4], -10.6%; in test [5] it was 16.4%; in test [6], 38.2%.

With `COC1(OC)C2(Cl)CCC1(Cl)C(OC(C)=O)C2` (stereo not given), the growth inhibition in test [1] was -21.4%; in test [2], -5%; in test [3], 4.65%; in test [4], 26.8%; in test [5], -8%; in test [6] it was -10.7%.

For the compound `O=C(O)C1CCCCCC1`, the growth inhibition in test [1] is 7.45%; in test [2], 0.65%; in test [3], 1.8%; in test [4], -2.55%; in test [5], 8.65%; in test [6], 2%.
